# CYP2C9 activ = CYP2C9 (human) activation; activation factor at 5 µM; recombinant CYP2C9, luciferin-H conversion, luminescence; hits give high values; factor 1 = untreated enzyme, 0 = blocked; hit rate 1.4% among 96,000; P11712;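 active means activation factor of 2 or more for CYP2C9 at a 5 µM dose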;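 further: 0 = sulfaphenazole-blocked wells and 1 = vehicle-only wells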
# CYP2C19 activ = cytochrome P450 2C19 (human) activation; activation factor at 5 µM; 96,000 tested, under 10 active; recombinant CYP2C19, luciferin-H EGE luminescence; hits give high values; 0 = fully inhibited enzyme, 1 = untreated enzyme;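 active means activation factor of at least 2 at 5 µM in the primary screen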;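 further: 0 = wells with 2.5 mM tranylcypromine and 1 = vehicle-only wells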
# Target sequence (P33261 whole entry, looked up): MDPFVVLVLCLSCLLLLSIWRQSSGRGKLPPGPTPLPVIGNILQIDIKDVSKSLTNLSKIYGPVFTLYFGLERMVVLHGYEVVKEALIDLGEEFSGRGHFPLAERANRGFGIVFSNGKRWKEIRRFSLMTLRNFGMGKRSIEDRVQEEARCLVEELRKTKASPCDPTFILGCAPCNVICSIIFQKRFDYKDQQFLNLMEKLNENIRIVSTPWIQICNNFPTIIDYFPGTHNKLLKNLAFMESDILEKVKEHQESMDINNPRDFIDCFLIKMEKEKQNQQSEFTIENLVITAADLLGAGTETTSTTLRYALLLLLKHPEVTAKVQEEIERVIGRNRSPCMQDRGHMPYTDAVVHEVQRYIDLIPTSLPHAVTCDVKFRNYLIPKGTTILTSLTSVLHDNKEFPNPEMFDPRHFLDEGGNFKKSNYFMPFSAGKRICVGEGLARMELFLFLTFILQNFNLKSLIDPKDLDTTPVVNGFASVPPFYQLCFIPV
# CYP2C19 inhib = inhibitors of human CYP2C19. P33261. CYP2C19 Supersomes, luciferin-H EGE luminescence, 30 min. inhibition, % at 5 µM. hit rate 21% among 96,000;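 active means CYP2C19 inhibition above a set limit at 5 µM in the primary screen, cut at about 50% in these data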;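 further: plate controls were negative control wells for no effect and 2.5 mM tranylcypromine positive control for full effect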
# Pyk2 oligo antag = Pyk2 (human) oligomerization antagonism; hit rate 0.83% among 99,000; Q293 cells, Pyk2 FERM NanoBiT luminescence; hits give low values; z-score (the deposit names both 25 µM and 10 µM);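 active means Z-score of -3 or lower, scaled per plate to the spread of control and sample wells; inactive means z-score above -3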;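 further: negative z-score means lost luminescence so less FERM oligomerization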
# CYP2C9 inh = human CYP2C9 inhibition. P11712. CYP2C9 Supersomes, luciferin-H conversion, luminescence. inhibition, % at 5 µM. hit rate 20% among 96,000;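 active means blocking of liver enzyme CYP2C9 beyond about 50% at 5 µM, limit read from the data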
# * marks the source's active call; other numbers are inactive results; . = not tested or not shown. This is a sample that favours compounds with a hit; in the whole collection about 28% have one here.
SMILES,CYP2C9 activ,CYP2C19 activ,CYP2C19 inhib,Pyk2 oligo antag,CYP2C9 inh
CCOC(=O)Cc1cnc(NC(=O)Cn2nnc(-c3ccc(OCC)cc3)n2)s1,0.2,0.3,66.2*,1.32,85.0*
COC(=O)Nc1ccc(S(=O)(=O)NCCO)cc1,0.9,1.1,-5.2,-0.5,6.0
O=C(Nc1cccnc1)c1ccc2snnc2c1,1.1,0.9,8.4,0.34,-9.1
O=C(CN(C(=O)C1CSC(=O)C1)c1ccccc1F)NCc1ccc2c(c1)OCO2 (stereo not drawn),0.6,0.1,86.7*,0.58,44.3
COc1ccc(OC)c(NC(=O)CSc2nnc(Cc3cccn3C)n2-c2ccc(F)cc2)c1,0.5,0.3,72.9*,.,54.2*
CON(c1nc(N(C)C)nc(N(C)C)n1)S(=O)(=O)c1ccccc1Cl,0.8,0.5,49.1,-1.03,17.3
O=C(O)Cn1c(SC2CCCCC2)nc2ccccc21,0.9,0.9,6.6,-0.28,13.3
COCCN(CCOC)C(=O)c1cc2sc3ccccc3c2s1,2.8*,0.7,34.2,-2.43,-178.6
CCOC(=O)c1ccc(NC(=O)CCNC(=O)c2ccc([N+](=O)[O-])cc2)cc1,.,.,.,0.27,.
CCC(CC)C(=O)Nc1cc(C)cc(C)c1,0.7,0.8,18.1,-0.19,25.4
C=CCSc1nc(NC)c2sccc2n1,2.5*,0.8,21.9,-0.27,-148.1
Cc1ccc(N2CCN(C(=O)c3ccccc3NC(=O)C3CC=CCC3C(=O)O)CC2)cc1 (stereo not drawn),0.6,0.5,51.5*,0.21,36.8
Cc1cc(C)c(NC(=O)CSc2nnc(-c3ccncc3)n2Cc2ccco2)c(Cl)c1,0.1,0.2,78.9*,0.28,92.0*
CCCCCn1c(=O)[nH]c2cc(C(=O)NCCCN3CCC(C)CC3)ccc2c1=O,0.8,0.6,38.5,-0.09,16.5
CCN(Cc1ccccc1)C(=O)c1cc2c(=O)oc3ccc(C)cc3c2s1,1.4,0.8,16.7,.,-40.7
COC(=O)c1ccc(CSc2nnc(SCc3ccc(C(=O)OC)o3)s2)o1,0.4,0.7,34.2,1.44,58.7*
COc1ccc(NC(=O)c2oc3ccccc3c2NC(=O)c2ccc3c(c2)OCO3)cc1,0.5,0.6,35.5,-2.09,54.6*
O=C(Nc1ccc(Cl)cc1C(=O)Nc1ccncc1)c1ccco1,1.2,1,-0.5,-0.5,-21.3
Cc1cccc(/C=C2/S/C(=N/N=C3\CC4CCC3(C)C4(C)C)NC2=O)c1 (stereo not drawn),0.8,1.1,-12.6,-1.36,17.2
c1ccc(Cn2nnnc2C(c2ccncc2)N2CCOCC2)cc1 (stereo not drawn),0.8,0.6,37.2,0.96,21.8
CCOC(=O)c1c(C2COc3ccccc3O2)csc1NC(=O)c1ccco1 (stereo not drawn),0.5,1,-3.6,0.16,48.5
COc1ccc(OC)c(N/C(C)=C/C(=O)c2ccc(C)o2)c1,1,0.9,5.5,0.09,-4.8
Cc1cc(-c2ccccc2)c(C#N)c(SCC(N)=O)n1,3*,0.6,40.6,-0.14,-198.4
CCOC(=O)N1CCN(C(=O)c2cc(-n3cnnc3)ccc2Cl)CC1,1.1,1,2.4,0.77,-7.3
Cc1cc(C)nc(N(C#N)Cc2ccccc2)n1,2*,0.9,5.9,-0.77,-103.0
SMILES,CYP2C9 activ,CYP2C19 activ,CYP2C19 inhib,Pyk2 oligo antag,CYP2C9 inh
COc1ccccc1-c1cc(C(=O)N2CCN(c3ccccc3OC)CC2)no1,2.7*,0.5,54.5*,-2.9,-172.5
O=S(=O)(NCc1ccccc1)c1ccc(S(=O)(=O)N(Cc2cccs2)CC2CCCO2)cc1 (stereo not drawn),0.7,1,0.9,0.19,27.8
COC(=O)C1=C(C)N(C)C(=O)NC1c1cc(Cl)c(O)c(OC)c1 (stereo not drawn),0.4,0.6,36.5,-0.54,56.1*
CCOC(=O)C1CCN(C(=O)c2c(-c3c(Cl)cccc3Cl)noc2C)CC1,0.2,0.3,69.7*,-0.37,79.3*
O=C(CCN1C(=O)S/C(=C\c2ccccc2)C1=O)Nc1ccc(S(=O)(=O)Nc2nccs2)cc1,0.4,0.7,29.1,-0.74,64.7*
O=C(NC1CC2CCCC(C1)N2C(=O)Nc1ccccc1)c1ccncc1 (stereo not drawn),0.6,0.1,91.5*,0.25,40.4
COc1ccc(C(C)=O)cc1COC(=O)c1cc(C)oc1C,0.3,0.4,60.6*,-0.1,65.8*
Cc1ccc(NC(=O)C2CCCN(S(=O)(=O)c3ccc4c(c3)oc(=O)n4C)C2)nc1 (stereo not drawn),0.8,0.5,48.4,.,22.6
O=S(=O)(Nc1cccc2c1ccc1cccn12)c1cccs1,0.4,0.7,30.3,0.7,58.9*
CC(=O)N1CCCc2cc(S(=O)(=O)NCCC3=CCCCC3)ccc21,0.9,0.5,52.7*,0.37,10.7
CCCn1c(SCC(=O)Nc2sc(C)c(C)c2C#N)nnc1C(C)C,0.8,0.2,75.3*,0.19,22.1
N#CC1=C(N)OC2=C(C(=O)CCC2)C12C(=O)N1CCCc3cccc2c31 (stereo not drawn),1.1,1,-4.8,-0.22,-9.8
O=C(CSc1nc2ccsc2c(=O)n1Cc1ccc(C(=O)O)cc1)NCc1ccco1,.,.,.,-0.55,.
CCOc1ccc(OCC)c(S(=O)(=O)NCCCN2CCOCC2)c1,.,.,.,0.83,.
CCn1c2ccccc2c2cc(NC(=O)CSc3nnc(-c4cccc(C)c4)o3)ccc21,0.4,0.4,63.4*,-0.09,64.2*
COC(=O)c1ccc(NC(=S)N2CCN(Cc3cccc(C)c3)CC2)cc1,1.1,1.2,-23.6,0.86,-11.6
CCn1c(C)cc2c(c1=O)C(c1ccncc1)C(C#N)=C(N)O2 (stereo not drawn),0.6,0.7,30.8,-0.19,43.3
Cc1ccn2cc(CNS(=O)(=O)c3ccc4c(c3)OCCO4)nc2c1,1.2,0.8,17.0,.,-17.8
CCC(=O)Nc1cccc(NC(=S)NC(=O)c2ccccc2Cl)c1,2.5*,0.7,28.1,0.27,-154.4
COc1ccc(C2N(C(=O)c3ccccc3)CCN2C(=O)c2ccccc2)cc1,0.5,0.3,68.6*,-1.08,49.7
CC(C)CNC(=O)c1cc2nc3c(c(C(F)(F)F)n2n1)CCc1ccccc1-3,0.1,0.3,68.1*,-0.33,88.4*
C=CCc1ccc(OCCCCCN2CCOCC2)c(OC)c1,0.8,0.4,64.2*,1.55,17.3
O=C(NC1(C(F)(F)F)C(=O)Nc2c1c(=O)[nH]c(=O)n2Cc1ccco1)C1CC1 (stereo not drawn),.,.,.,-0.14,.
Cc1nn(Cc2ccccc2Cl)c(C)c1C(=O)Nc1nnc(C2CC2)s1,0.5,0.8,16.2,-0.41,50.6*

# Bioassay records as filed in PubChem.
